For experiment [1], the target named is Sphingosine kinase 1 (Homo sapiens) (UniProt Q9NYA1). Conditions: at 1 µM.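 Further: mean SPHK1 inhibition value reported from the GSK PKIS kinase panel screen.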
The target of experiment [2] is T1, Sphingosine kinase 2 (Homo sapiens) (UniProt Q9NRA0).
T1 sequence (whole entry): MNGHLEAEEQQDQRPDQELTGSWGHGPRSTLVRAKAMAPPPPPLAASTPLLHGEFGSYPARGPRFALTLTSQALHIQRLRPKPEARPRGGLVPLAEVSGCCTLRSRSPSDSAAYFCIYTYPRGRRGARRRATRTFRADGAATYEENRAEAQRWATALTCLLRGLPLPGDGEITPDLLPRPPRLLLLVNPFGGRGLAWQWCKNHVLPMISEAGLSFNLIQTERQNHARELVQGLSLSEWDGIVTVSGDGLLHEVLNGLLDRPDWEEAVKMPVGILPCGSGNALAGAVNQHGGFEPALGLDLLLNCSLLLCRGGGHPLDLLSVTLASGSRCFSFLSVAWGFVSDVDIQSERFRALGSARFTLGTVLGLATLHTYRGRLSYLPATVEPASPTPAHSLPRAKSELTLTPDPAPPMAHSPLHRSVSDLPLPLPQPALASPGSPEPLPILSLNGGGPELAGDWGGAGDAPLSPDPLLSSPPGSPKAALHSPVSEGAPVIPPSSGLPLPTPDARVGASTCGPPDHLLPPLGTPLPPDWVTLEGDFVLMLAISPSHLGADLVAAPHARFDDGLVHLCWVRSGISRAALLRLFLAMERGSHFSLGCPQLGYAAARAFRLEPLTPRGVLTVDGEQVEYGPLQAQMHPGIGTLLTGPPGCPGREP
To be noted: at 0.1 µM.

Experiment [3] deals with T1, Sphingosine kinase 2 (Homo sapiens). To be noted: at 1 µM.
Experiment [4] concerns the target Casein kinase II subunit alpha (Homo sapiens) (UniProt P68400). To be noted: at 0.1 µM.
Experiment [5] has the same target. To be noted: at 1 µM.
The target in experiment [6] is T2, Inhibitor of nuclear factor kappa-B kinase subunit alpha (Homo sapiens) (UniProt O15111).
T2 sequence (whole entry): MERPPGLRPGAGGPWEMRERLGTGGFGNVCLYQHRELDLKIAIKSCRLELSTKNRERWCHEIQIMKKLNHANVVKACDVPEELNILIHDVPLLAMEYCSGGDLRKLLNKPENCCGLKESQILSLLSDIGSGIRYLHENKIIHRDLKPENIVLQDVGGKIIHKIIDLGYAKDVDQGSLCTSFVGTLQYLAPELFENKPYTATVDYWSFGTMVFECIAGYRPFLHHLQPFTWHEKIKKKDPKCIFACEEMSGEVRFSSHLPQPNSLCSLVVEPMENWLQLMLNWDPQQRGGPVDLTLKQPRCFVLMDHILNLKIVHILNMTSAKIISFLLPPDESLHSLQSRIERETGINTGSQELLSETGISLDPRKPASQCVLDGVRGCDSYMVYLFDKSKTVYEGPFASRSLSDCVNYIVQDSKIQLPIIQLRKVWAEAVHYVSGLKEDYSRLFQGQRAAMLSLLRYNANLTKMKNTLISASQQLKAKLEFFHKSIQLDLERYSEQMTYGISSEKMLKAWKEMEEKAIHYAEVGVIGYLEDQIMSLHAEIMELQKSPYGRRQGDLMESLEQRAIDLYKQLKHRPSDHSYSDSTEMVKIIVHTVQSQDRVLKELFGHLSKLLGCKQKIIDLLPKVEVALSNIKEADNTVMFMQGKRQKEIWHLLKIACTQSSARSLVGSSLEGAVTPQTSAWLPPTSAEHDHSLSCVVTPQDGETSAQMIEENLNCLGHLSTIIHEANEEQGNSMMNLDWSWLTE
Conditions: at 0.1 µM.

The target in experiment [7] is T2, Inhibitor of nuclear factor kappa-B kinase subunit alpha (Homo sapiens). To be noted: at 1 µM.
Experiment [8] concerns the target T3, Inhibitor of nuclear factor kappa-B kinase subunit beta (Homo sapiens) (UniProt O14920).
T3 sequence (whole entry): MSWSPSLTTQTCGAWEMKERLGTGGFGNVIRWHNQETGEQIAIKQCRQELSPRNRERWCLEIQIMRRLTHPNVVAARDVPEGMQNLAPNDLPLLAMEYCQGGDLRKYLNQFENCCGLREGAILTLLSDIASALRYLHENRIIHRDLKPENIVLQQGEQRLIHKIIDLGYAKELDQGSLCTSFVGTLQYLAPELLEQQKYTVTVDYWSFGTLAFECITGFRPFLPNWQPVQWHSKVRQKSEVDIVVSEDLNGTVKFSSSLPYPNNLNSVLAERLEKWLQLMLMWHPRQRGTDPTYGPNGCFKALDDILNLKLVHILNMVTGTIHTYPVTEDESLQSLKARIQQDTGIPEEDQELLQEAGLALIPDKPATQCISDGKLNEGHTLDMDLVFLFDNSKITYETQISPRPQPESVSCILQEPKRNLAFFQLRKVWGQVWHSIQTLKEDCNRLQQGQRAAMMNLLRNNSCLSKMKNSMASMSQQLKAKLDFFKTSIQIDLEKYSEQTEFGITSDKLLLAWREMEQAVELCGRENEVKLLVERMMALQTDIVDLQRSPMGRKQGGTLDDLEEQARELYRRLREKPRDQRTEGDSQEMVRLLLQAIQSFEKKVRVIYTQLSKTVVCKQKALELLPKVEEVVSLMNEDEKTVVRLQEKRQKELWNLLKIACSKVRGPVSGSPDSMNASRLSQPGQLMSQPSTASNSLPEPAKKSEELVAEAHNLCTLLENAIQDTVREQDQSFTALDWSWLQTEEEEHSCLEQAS
To be noted: at 0.1 µM.

Experiment [9] addresses T3, Inhibitor of nuclear factor kappa-B kinase subunit beta (Homo sapiens). To be noted: at 1 µM.
The target in experiment [10] is T4, Inhibitor of nuclear factor kappa-B kinase subunit epsilon (Homo sapiens) (UniProt Q14164).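 Further: mean inhibition of IKKε reported, from the GSK PKIS dataset.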
T4 sequence (whole entry): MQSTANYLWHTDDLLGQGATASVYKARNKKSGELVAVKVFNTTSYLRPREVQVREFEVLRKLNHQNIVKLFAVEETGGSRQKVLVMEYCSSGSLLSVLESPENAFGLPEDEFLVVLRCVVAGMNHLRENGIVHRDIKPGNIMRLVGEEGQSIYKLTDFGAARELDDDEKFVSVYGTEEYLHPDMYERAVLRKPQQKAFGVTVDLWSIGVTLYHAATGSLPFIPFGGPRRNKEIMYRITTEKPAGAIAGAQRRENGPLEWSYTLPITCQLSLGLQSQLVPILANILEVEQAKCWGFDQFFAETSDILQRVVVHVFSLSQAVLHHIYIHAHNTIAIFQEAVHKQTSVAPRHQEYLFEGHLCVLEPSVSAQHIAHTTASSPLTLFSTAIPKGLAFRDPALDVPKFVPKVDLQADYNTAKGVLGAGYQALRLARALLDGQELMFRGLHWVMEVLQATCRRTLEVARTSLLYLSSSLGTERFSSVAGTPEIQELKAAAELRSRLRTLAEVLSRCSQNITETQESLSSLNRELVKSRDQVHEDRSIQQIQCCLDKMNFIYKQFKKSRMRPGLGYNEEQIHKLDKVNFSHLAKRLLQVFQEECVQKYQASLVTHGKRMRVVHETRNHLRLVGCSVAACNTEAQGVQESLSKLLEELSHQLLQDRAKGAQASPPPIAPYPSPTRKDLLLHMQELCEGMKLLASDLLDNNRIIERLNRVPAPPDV
To be noted: at 0.1 µM.

Sequence of Casein kinase II subunit alpha (Homo sapiens) (P68400 whole entry, looked up): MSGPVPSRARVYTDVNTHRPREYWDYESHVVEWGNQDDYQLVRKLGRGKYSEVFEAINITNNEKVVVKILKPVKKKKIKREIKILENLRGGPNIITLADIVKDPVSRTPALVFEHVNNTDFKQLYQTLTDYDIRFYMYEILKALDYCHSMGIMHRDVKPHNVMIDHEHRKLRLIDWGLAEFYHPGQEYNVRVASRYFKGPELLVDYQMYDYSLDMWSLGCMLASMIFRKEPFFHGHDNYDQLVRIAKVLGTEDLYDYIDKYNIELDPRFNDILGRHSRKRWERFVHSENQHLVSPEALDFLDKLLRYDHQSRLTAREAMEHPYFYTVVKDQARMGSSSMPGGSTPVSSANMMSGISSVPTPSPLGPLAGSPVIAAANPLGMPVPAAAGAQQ
Sequence of Sphingosine kinase 1 (Homo sapiens) (Q9NYA1 whole entry): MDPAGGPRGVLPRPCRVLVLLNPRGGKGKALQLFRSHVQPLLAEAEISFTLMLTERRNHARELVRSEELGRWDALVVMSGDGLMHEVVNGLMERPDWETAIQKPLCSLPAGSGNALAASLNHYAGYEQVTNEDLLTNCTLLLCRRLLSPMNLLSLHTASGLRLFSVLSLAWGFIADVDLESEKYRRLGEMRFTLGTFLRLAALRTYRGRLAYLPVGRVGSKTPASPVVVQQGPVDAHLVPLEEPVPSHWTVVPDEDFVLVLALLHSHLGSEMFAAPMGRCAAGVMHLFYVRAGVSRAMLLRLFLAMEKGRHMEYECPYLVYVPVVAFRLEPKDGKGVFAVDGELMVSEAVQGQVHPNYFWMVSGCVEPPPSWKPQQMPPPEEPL

`Cc1ccc2c(-c3ccnc(Nc4ccccc4)n3)c(-c3ccc(F)cc3)nn2n1`: the inhibition (commonly the change of the read-out against control, counted positive when it falls) in experiment [1] is 1.05%; in [2], -1.64%; in experiment [3], 0%; in [4] it was 1.08%; in experiment [5], -2.67%; in experiment [6], 5%. Further, the inhibition was 0.7% in experiment [7], 4.32% in experiment [8], 1.74% in [9] and 1.25% in [10].
Turning to `Fc1cccc(COc2ccc(Nc3ncnc4sc(-c5ccco5)cc34)cc2Cl)c1`, the inhibition is -6.23% in experiment [1]; -2.56% in experiment [2]; -0.56% in experiment [3]; 8.17% in experiment [4]; 3.13% in experiment [5]; 8.13% in experiment [6]. Moreover, the inhibition is 10.1% in [7], 5.86% in [8], 6.49% in experiment [9] and 6.22% in [10].
Regarding `CS(=O)(=O)CCNCc1ccc(-c2ccc3ncnc(Nc4ccc(OCc5ccccc5)c(C(F)(F)F)c4)c3c2)o1`, the inhibition in experiment [1] is 3.88%; in experiment [2], -1.22%; in experiment [3], 0.8%; in [4] it was 10.8%; in [5], 4.64%; in experiment [6], 5.21%. Further, the inhibition in [7] is 0.84%; in experiment [8], 9.46%; in [9], 10.4%; in experiment [10], 6.52%.
As for `c1cc(-c2cnn3nc(N4CCOCC4)ccc23)nc(NC2CC2)n1`, the inhibition was determined as 0.41% in experiment [1]; 0% in experiment [2]; 1.66% in experiment [3]; 1.46% in [4]; 7.14% in experiment [5]; 6.71% in experiment [6]. Further, the inhibition in experiment [7] was 15.7%; in experiment [8], 3.81%; in [9], 5.82%; in experiment [10], 2.67%.
With `c1ccc(COc2ccc(Nc3ncnc4ccc(-c5ccco5)cc34)cc2)cc1`, the inhibition in experiment [1] is 0.95%; in experiment [2], -2.53%; in experiment [3], 1.35%; in [4] it was 1.23%; in experiment [5], 4.42%; in experiment [6], -5.49%. In addition, the inhibition was 0.49% in [7], 1.07% in experiment [8], 0.01% in experiment [9] and 4.51% in [10].
With `CC(C)COC(=O)c1ccc2c(c1)/C(=C/Nc1ccc(S(N)(=O)=O)cc1)C(=O)N2`, the inhibition in experiment [1] is 1.92%; in experiment [2] it was -0.06%; in [3], -0.44%; in [4] it was 7.86%; in experiment [5], 47.2%; in experiment [6], -1.06%. The inhibition in [7] was 3.25%; in [8] it was -0.4%; in [9] it was 6.93%; in [10] it was 46.2%.
Take `CNC(=O)c1cncc(/C=C/c2ccccc2Cl)c1`: the inhibition in [1] was -2.41%; in experiment [2] it was 0.11%; in experiment [3], -0.01%; in experiment [4], 0.75%; in experiment [5] it was 8.72%; in [6], 2.99%. Besides, the inhibition in experiment [7] is -3.09%; in experiment [8], -0.46%; in experiment [9], 1.87%; in [10] it was 2.76%.
With `CNC(=O)c1cc(-c2ccc(F)cc2)cc(-c2ccc(S(=O)(=O)N3CCCC3)cc2)c1N`, the inhibition was -1.82% in experiment [1]; -0.5% in experiment [2]; -0.63% in [3]; 15.5% in [4]; 3.05% in experiment [5]; 7.04% in experiment [6]. Also, the inhibition was 4.67% in experiment [7], 5.48% in experiment [8], 5.18% in [9] and 2.88% in [10].

The record behind these values is ChEMBL document CHEMBL1961873, “Compounds: GSK PKIS; Assays: Nanosyn kinase panel” (2012).
